Reference: PubChem BioAssay (NCI)
This is part of a sample that, as a whole, favours compounds with a hit. Of some 83,000 tested, about 20% had one in any assay.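 Single-concentration screen, 48 h exposure, 96-well plates. Endpoint: percent growth. Below 10 = active.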 Values without a mark were called inactive. Active and inactive are the calls of the source.

Tests used:
Assay in all cases: NCI-60 one-dose screen, 48 h (100 = growth as untreated, 0 = no growth, -100 = all killed)
Details in all cases: 10 µM unless noted
T-47D breast = tested on: T-47D breast
BT-549 breast = tested on: BT-549 breast
MDA-MB-435 melanoma = tested on: MDA-MB-435 melanoma
SW-620 colon = tested on: SW-620 colon
MCF7 breast = tested on: MCF7 breast
HCT-116 colon = tested on: HCT-116 colon
HCC-2998 colon = tested on: HCC-2998 colon
KM12 colon = tested on: KM12 colon

| Compound | growth (T-47D breast) | growth (BT-549 breast) | growth (MDA-MB-435 melanoma) | growth (SW-620 colon) | growth (MCF7 breast) | growth (HCT-116 colon) | growth (HCC-2998 colon) | growth (KM12 colon) |
| --- | --- | --- | --- | --- | --- | --- | --- | --- |
| O=C(C[N+](=O)[O-])c1ccc(Cl)cc1 | 113% | 102% | 114% | 106% | 100% | 101% | 110% | 109% |
| COc1ccc(/C=C/C(=O)c2ccc(B(O)O)cc2)cc1O | 79.2% | 64.8% | 3.03% (active) | 28.5% | 20.2% | 1.46% (active) | 49.8% | 9.39% (active) |
| C=CCOc1ccc(/C(O)=C2\C(=O)C(=O)N(c3nccs3)C2c2ccccc2F)cc1 (configuration not stated) | 100% | 113% | 94% | 103% | 112% | 95.4% | 107% | 89.4% |
| COc1ccc(/C=C/c2cc(N3CCOCC3)c3cc(F)c(F)cc3n2)cc1OC | 37.9% | 45.2% | 51% | 45.8% | 22.1% | 24.5% | 29% | 33.3% |
| C=C1C(=O)O[C@H]2[C@H]1CC/C(COC(=O)NCCc1ccc(OC)cc1)=C\CC[C@@]1(C)O[C@@H]21 | -5.43% (active) | 8.9% (active) | 21.5% | -65.6% (active) | 2.77% (active) | -58.4% (active) | 71.1% | 56.9% |
| COc1cc(Cn2c(SCC(=O)Nc3ccc(Cl)cc3)nc3ccccc3c2=O)cc(OC)c1OC | 45.2% | 75.1% | 69.8% | 77.7% | 77.2% | 35.6% | 93.2% | 79.4% |
| COc1cc(/C=C2\CCCC3=C2NC(C)=NC3c2cc(OC)c(OC)c(OC)c2)cc(OC)c1OC (configuration not stated) | 79.2% | 2.96% (active) | 5.2% (active) | -8.03% (active) | 23% | -78.2% (active) | 11.9% | 2.95% (active) |
| C#CCC1(c2ccc(F)c(F)c2)NS(=O)(=O)c2ccccc21 (configuration not stated) | 85.4% | 110% | 107% | 108% | 94.1% | 95.5% | 102% | 102% |
| COc1ccc(-c2nnc(COc3ccc(NS(=O)(=O)c4ccc(OC)cc4)cc3F)o2)cc1 | 31.6% | 84.7% | 81.4% | 94.3% | 69.5% | 67.2% | 93.1% | 73.4% |
| CCNc1nc(N2CC(=O)Nc3cc(OC)ccc32)c2ccccc2n1 | 11.6% | -22.2% (active) | -25.8% (active) | 21.5% | 3.09% (active) | -14.1% (active) | -20.8% (active) | 4.88% (active) |
| COC1=CC(c2ccc[nH]2)=N/C1=C\c1[nH]c(C)c(C(=O)CCCCC(=O)NCc2ccccc2)c1C | 50.5% | 21.5% | -20% (active) | -96.7% (active) | -100% (active) | -83.1% (active) | 57.8% | -25.2% (active) |
| COc1ccc(/C(=N\O)c2cc(OC)c(OC)c(OC)c2)c(OC)c1N | 45.1% | 2.29% (active) | -66.3% (active) | 23.4% | 15.6% | 7.66% (active) | 35.7% | 11.7% |
| COc1cc(-c2csc(NC(=O)c3cc(C(F)(F)F)cc(C(F)(F)F)c3)n2)cc(OC)c1OC | -15.9% (active) | 18.7% | 28.6% | 44% | 18.4% | 14.4% | 31% | 22.1% |
| O=C(COc1ccccc1)N1N=C(c2ccc(Cl)cc2)CC1c1c[nH]c2ccccc12 (configuration not stated) | 51.4% | 71.3% | 93.8% | 54.5% | 39.7% | 68.5% | 103% | 74.1% |
| CSc1ccccc1C#C/C=C\C#Cc1ccccc1N1CCCC1=O | 63.2% | 69.7% | 8.9% (active) | 26.9% | 37.6% | 34.4% | 50.2% | 44.4% |
| CCNC(=O)C1CCCN1C(=O)C(CCCN=C(N)N)NC(=O)C(CC(C)C)NC(=O)C(CC(C)C)NC(=O)C(Cc1ccc(O)cc1)NC(=O)C(CO)NC(=O)C(Cc1c[nH]c2ccccc12)NC(=O)C(Cc1cnc[nH]1)NC(=O)C1CCC(=O)N1 (configuration not stated) | 104% | 113% | 105% | 89.4% | 86.1% | 95.2% | 94.4% | 104% |
| Cc1ccc2c(c1)C(C)Cc1c(ncnc1-n1cnc3ccccc31)N2C (configuration not stated) | 50.3% | -1.38% (active) | -47.9% (active) | 21.6% | 13.5% | 5.53% (active) | 17.4% | 13.8% |
| Cc1ccc(Oc2nc3ccccc3cc2-c2nnc(Cn3c(COc4ccccc4)nc4ccccc43)o2)cc1 | 48.9% | 14.7% | 50.8% | 18.1% | 11.6% | -2.01% (active) | 64.5% | 16.7% |
| Cc1nc2sccn2c1-c1csc(Nc2ccccc2Cl)n1 | 41% | 40.6% | 2.78% (active) | 33.1% | 33.9% | 27.8% | 63.8% | 29.6% |
| CCC(c1ccc(OC)cc1)C(CC)c1ccc(O)c(CN2CCCC2)c1 (configuration not stated) | -33% (active) | 2.58% (active) | -31.6% (active) | 0.333% (active) | -44.4% (active) | 35.9% | -83% (active) | 27.9% |
| CN1CCN(c2ccc3cc(-c4nc5ccccc5[nH]4)c(=O)oc3c2)CC1 | 76.9% | 87.7% | 99.5% | 107% | 73.6% | 81.9% | 114% | 90% |
| COc1ccc(NC(=O)CSc2nc3ccccc3c(=O)n2-c2ccccc2C(F)(F)F)c(OC)c1OC | 95.1% | 99.8% | 107% | 95.3% | 97.8% | 98.3% | 118% | 101% |
| O=S(=O)(NCCCNc1nccc(-c2c(-c3ccccc3)nc3sccn23)n1)c1ccc(F)cc1 | 7.39% (active) | 54.3% | 16.5% | 53.8% | 31.6% | 25.9% | 86.4% | 39.4% |
| COc1c(NC[C@H]2OC(O)[C@H](O)[C@@H](O)[C@@H]2O)c(=O)c1=O (some centres not stated) | 95.3% | 112% | 98% | 101% | 103% | 100% | 97.9% | 111% |
| N#CC1=C(N)OC2=C(C(=O)CCC2)C1c1ccco1 (configuration not stated) | 92.6% | 110% | 98.9% | 110% | 95.5% | 103% | 104% | 110% |
| Cc1cc(C)c(NC(=O)c2sc3nc4c(cc3c2N)CN(Cc2ccccc2)CC4)c(C)c1 | 27.4% | 52.2% | -18.6% (active) | 23.7% | 17.6% | 22.6% | 62.3% | 19.4% |
| Cc1cc(C(=O)CSc2nc3ccccc3c(=O)[nH]2)c(C)n1C | 79.9% | 89.8% | 101% | 102% | 95.1% | 106% | 72.9% | 96.7% |
| O=C(O)c1ccc(-n2c(=O)c3ccccc3c3ccccc3c2=O)cc1 | 92.8% | 107% | 103% | 110% | 96.3% | 104% | 110% | 104% |
| CCOC(=O)CC(C#N)(CC(=O)OCC)C(=O)OCC | 105% | 106% | 94.8% | 108% | 101% | 102% | 109% | 106% |
